According to PubChem BioAssay:
Active and inactive are the calls of the source.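 How the source made its calls: active means compound raising the membrane signal above positive-control mean plus 3 SD in both repeats, and a primary screen hit; inactive means the rest.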

Target: Short transient receptor potential channel 6 (Mus musculus) (UniProt Q61143)
Experiment: TRPC6 potentiation by TRPC4 potentiator hits, confirmation, selectivity assay for TRPC4 potentiator project, HEK293 cells, membrane potential dye, duplicate (AID 434952)
Settings: HEK293 TRPC6, membrane potential dye fluorescence, at 10 µM, maximal acetylcholine added after compound; active compounds read high

Chain of Short transient receptor potential channel 6 (Mus musculus) (Q61143 whole entry, looked up): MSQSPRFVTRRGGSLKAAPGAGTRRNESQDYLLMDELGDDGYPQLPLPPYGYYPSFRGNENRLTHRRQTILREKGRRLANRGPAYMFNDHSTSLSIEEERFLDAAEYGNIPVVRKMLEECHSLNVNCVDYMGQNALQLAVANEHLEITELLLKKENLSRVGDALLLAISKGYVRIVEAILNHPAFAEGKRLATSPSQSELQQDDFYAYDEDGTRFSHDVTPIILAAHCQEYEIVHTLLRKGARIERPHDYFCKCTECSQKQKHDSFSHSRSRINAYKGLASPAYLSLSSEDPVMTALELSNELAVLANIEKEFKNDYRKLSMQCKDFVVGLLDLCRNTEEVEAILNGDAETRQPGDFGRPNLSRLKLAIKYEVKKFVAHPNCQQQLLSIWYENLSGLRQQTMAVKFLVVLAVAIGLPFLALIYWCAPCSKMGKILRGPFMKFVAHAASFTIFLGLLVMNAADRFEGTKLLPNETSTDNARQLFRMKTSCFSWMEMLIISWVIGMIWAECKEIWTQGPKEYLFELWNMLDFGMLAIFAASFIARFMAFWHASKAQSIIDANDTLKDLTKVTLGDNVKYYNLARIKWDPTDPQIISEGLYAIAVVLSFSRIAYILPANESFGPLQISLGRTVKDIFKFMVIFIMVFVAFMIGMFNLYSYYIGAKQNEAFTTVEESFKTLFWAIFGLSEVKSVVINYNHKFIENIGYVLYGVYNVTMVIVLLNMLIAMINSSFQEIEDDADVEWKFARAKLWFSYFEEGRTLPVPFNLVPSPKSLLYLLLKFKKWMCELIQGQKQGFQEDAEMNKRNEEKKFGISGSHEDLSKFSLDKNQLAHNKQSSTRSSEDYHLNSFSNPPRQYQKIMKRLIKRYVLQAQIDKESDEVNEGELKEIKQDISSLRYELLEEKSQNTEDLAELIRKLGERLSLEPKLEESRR

outcome, inactive:
COc1ccc(C(CNC(=O)COc2ccccc2OC)N(C)C)cc1OC (centres undefined)
COc1ccc(C(CNC(=O)CCOc2ccccc2)N(C)C)cc1 (centres undefined)
CN(C)C(CNc1ccc(C(F)(F)F)cn1)c1ccccc1 (centres undefined)
Fc1ccc(-n2cc(CNCCc3cccnc3)c(-c3ccccc3Cl)n2)cc1
CCOC(=O)c1ccc(NC(=O)NCCc2cnc[nH]2)cc1
CN1CCN(C(=O)c2cccn(Cc3c(Cl)cccc3Cl)c2=O)CC1
Cc1sc2ncnc(NCC(c3ccccc3)N(C)C)c2c1C (centres undefined)
O=C(O)C1C2C=CC(C2)C1C(=O)N1CCN(C/C=C/c2ccccc2)CC1 (centres undefined)
CCCCN(CC)CCNC(=O)c1cc2c(-c3ccc(Cl)cc3)nn(C)c2s1
O=C(Nc1ccncc1)c1ccc(Cl)c(S(=O)(=O)N2CCc3ccccc32)c1
CC(=O)OCC[N+](C)(C)C
COc1ccc(CCN(C)C(=O)C2CCCN(C3CCN(Cc4ccccc4)CC3)C2)cc1OC (centres undefined)
Cc1cc(C)cc(NC(=S)N2CCN(c3ncc(C(F)(F)F)cc3Cl)CC2)c1
COc1ccc(C(CNC(=O)Cc2ccc(-c3ccccc3)cc2)N(C)C)cc1 (centres undefined)
O=c1c(Cc2ccccc2)c(O)ccn1CCc1cnc[nH]1
COc1ccc(C(=O)NNC(=S)NC(=O)c2cccs2)cc1
CCC(=O)NC(C)C(c1cccs1)N1CCN(c2ccccc2)CC1 (centres undefined)
NCCCNC(=O)c1cc2ccccc2[nH]1
Cn1c2ccccc2c(=O)c2c(=O)n(C3CCCCC3)c(-c3ccco3)nc21
COc1ccc(-n2c3c(cc(C(=O)NNc4ccccc4)c2=O)C(=O)CC(C)(C)C3)cc1
O=C(c1sc2ccccc2c1Cl)N(Cc1ccccc1)C1CCS(=O)(=O)C1 (centres undefined)
CN(C)C(CNC(=S)Nc1ccc(Cl)cc1)c1cccnc1 (centres undefined)
Cc1ccc(C(=O)NNC(=S)NC(=O)COc2ccccc2)cc1
CCCCCc1c(O)nc(SCCN(C)C)[nH]c1=O
CC1CC(C)CN(CCCNS(=O)(=O)c2cc(Br)cc3c2N(C(=O)C2CC2)CC3)C1 (centres undefined)
CN1C2C=C(N(CCc3ccccc3)C(=O)c3ccc(Cl)cc3)CC1CC2 (centres undefined)
Cc1ccccc1C(=O)NNC(=S)NC(=O)COc1ccccc1
CCOC(=O)C1(CC2CCCCO2)CCN(Cc2cc(F)ccc2-n2cccn2)CC1 (centres undefined)
Cc1ccc(NC(=O)CCN2CCC(Cc3ccccc3)CC2)cc1
CCCn1ncc(CN2CCC(n3nccc3NC(=O)CCc3ccccc3)CC2)c1C
Cc1sc2ncnc(NCC(c3ccco3)N(C)C)c2c1C (centres undefined)
CCCN(CCC)CCNC(=O)CCC(=O)Nc1ccc2nc(N3CCOCC3)cc(C)c2c1
CCN1CCN(c2c(Cl)cccc2NC(=O)c2ccc([N+](=O)[O-])cc2)CC1
CN1CCN(c2ccc(NC(=O)c3ccc(-c4cccc([N+](=O)[O-])c4)o3)cc2)CC1
OCCC1CN(Cc2ccccc2-c2ccco2)CCN1Cc1ccccc1 (centres undefined)
CN(C)C(CNC(=O)NC1CCCCC1)c1cccnc1 (centres undefined)
COCCCn1c(N)c(-c2nc3ccccc3n2C)c2nc3ccccc3nc21

potentiation, percent of control, active:
O=C1/C(=C\c2cc([N+](=O)[O-])ccc2O)SC(=S)N1Cc1ccc(Cl)cc1 192%
O=C1S/C(=C\c2ccc(N3CCOCC3)o2)C(=O)N1Cc1c(F)cccc1Cl 191%
